The text below walks through data of PubChem BioAssay (NCI).

Some test systems named below: DU-145 prostate; K-562 leukemia; MALME-3M melanoma; MDA-MB-231 breast; RXF 393 renal; SF-268 CNS; SF-295 CNS; SF-539 CNS; UACC-257 melanoma; M14 melanoma; HCT-15 colon; HT29 colon; SNB-75 CNS; SNB-19 CNS; U251 CNS; PC-3 prostate; SK-MEL-5 melanoma; UACC-62 melanoma; LOX IMVI melanoma; SK-MEL-28 melanoma.
Common to all, as to experiment: NCI-60 one-dose screen, 48 h (100 = growth as untreated, 0 = no growth, -100 = all killed)
Settings in all cases: 10 µM unless noted

Structures are written as SMILES. Compounds without any hit were thinned out: in the full panel of roughly 83,000, 20% have a hit.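 Single-concentration screen, 48 h exposure, 96-well plates. Endpoint: percent growth. Below 10 = active.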 Values without a mark were called inactive. Active and inactive are the calls of the source.

Consider `c1ccc(CCNc2c3ccccc3nc3ccccc23)cc1`, for which the growth in the experiment with DU-145 prostate is 37.9%; in the experiment with K-562 leukemia, 25%; in the experiment with MALME-3M melanoma, 57.1%; in the experiment on MDA-MB-231 breast, 43.3%; with RXF 393 renal, 35.3%; with SF-268 CNS, 66.5%. Moreover, the growth in the experiment on SF-295 CNS is 34.9%; with SF-539 CNS, 28.1%; with UACC-257 melanoma it was 55.2%; in the experiment with M14 melanoma it was 42.7%; in the experiment on HCT-15 colon, 23.3%; in the experiment on HT29 colon, 22.1%. Besides, the growth in the experiment on SNB-75 CNS is 67.6%; in the experiment with SNB-19 CNS it was 39.5%; in the experiment on U251 CNS, 41.1%; in the experiment on PC-3 prostate it was 35.7%; with SK-MEL-5 melanoma, 64.7%; in the experiment on UACC-62 melanoma it was 53.2%. In addition, the growth is 17.6% with LOX IMVI melanoma and 67.7% in the experiment with SK-MEL-28 melanoma.

With `COc1cc(OC)cc(-c2ccc(-c3ccc(C(=N)N)o3)o2)c1`, the growth in the experiment with DU-145 prostate is 60.2%; in the experiment on K-562 leukemia, 4.64% (active); with MALME-3M melanoma, 71.3%; in the experiment with MDA-MB-231 breast, 0.981% (active); in the experiment with RXF 393 renal it was 58.2%; in the experiment with SF-268 CNS, 62.6%. The growth in the experiment on SF-295 CNS is 86.3%; in the experiment with SF-539 CNS it was 73.1%; with UACC-257 melanoma it was 45.4%; with M14 melanoma it was 25.1%; with HCT-15 colon it was -6.9% (active); with HT29 colon, 8.19% (active). Also, the growth in the experiment on SNB-75 CNS was 87.6%; in the experiment with SNB-19 CNS it was 51.3%; in the experiment on U251 CNS it was 8.25% (active); with PC-3 prostate, 71.2%; with SK-MEL-5 melanoma, 76%; in the experiment with UACC-62 melanoma, -3.63% (active). The growth in the experiment with LOX IMVI melanoma was -64.1% (active); in the experiment with SK-MEL-28 melanoma it was 87.8%.

Consider `CSc1nn2c(-c3ccc4ccccc4c3)ccnc2c1C#N`, for which the growth in the experiment with DU-145 prostate is 43%; with K-562 leukemia, 11.1%; with MALME-3M melanoma, 10.1%; in the experiment with MDA-MB-231 breast, 27.3%; in the experiment on RXF 393 renal, 19%; with SF-268 CNS, 45.3%. In addition, the growth with SF-295 CNS was 8.45% (active); with SF-539 CNS, 26.3%; with UACC-257 melanoma it was 63%; with M14 melanoma, 5.19% (active); in the experiment with HCT-15 colon it was 15.4%; in the experiment on HT29 colon, 2.83% (active). Moreover, the growth with SNB-75 CNS was -7.71% (active); with SNB-19 CNS, 18.3%; in the experiment with U251 CNS, 6.98% (active); with PC-3 prostate it was 45.8%; in the experiment on SK-MEL-5 melanoma, 10.1%; in the experiment with UACC-62 melanoma, 18.8%. Also, the growth was 21.7% with LOX IMVI melanoma and 38.9% in the experiment on SK-MEL-28 melanoma.

Turning to `Fc1cc(Nc2ccc3c(OCCCN4CCOCC4)cccc3n2)ccc1Cl`, the growth is 48.1% in the experiment on DU-145 prostate; -34.8% (active) in the experiment on K-562 leukemia; 21.4% with MALME-3M melanoma; -18.9% (active) in the experiment with MDA-MB-231 breast; 1.26% (active) with RXF 393 renal; 48.5% with SF-268 CNS. For the same molecule, the growth with SF-295 CNS is -46.2% (active); with SF-539 CNS it was 15.7%; in the experiment on UACC-257 melanoma, 75.9%; in the experiment with M14 melanoma, -31.1% (active); in the experiment with HCT-15 colon, -13.4% (active); in the experiment on HT29 colon it was -49.3% (active). Also, the growth in the experiment with SNB-75 CNS is 37.3%; in the experiment with SNB-19 CNS it was 17.8%; with U251 CNS it was 14.4%; in the experiment on PC-3 prostate, 30.6%; in the experiment on SK-MEL-5 melanoma, 63.6%; in the experiment with UACC-62 melanoma it was -31.7% (active). For the same molecule, the growth in the experiment on LOX IMVI melanoma is -78.7% (active); with SK-MEL-28 melanoma it was -35.8% (active).

Regarding `COc1ccc(-c2nc(-c3cn(C)c4ncccc34)cs2)cc1`, the growth with DU-145 prostate was 15.2% [100 µM]; in the experiment with K-562 leukemia, 11% [100 µM]; with MALME-3M melanoma it was -54.9% [100 µM] (active); in the experiment on MDA-MB-231 breast, 15.9% [100 µM]; with RXF 393 renal, -12.6% [100 µM] (active); in the experiment on SF-268 CNS it was 23.4% [100 µM]. Moreover, the growth with SF-295 CNS was -25.5% [100 µM] (active); with SF-539 CNS it was -67.2% [100 µM] (active); in the experiment with UACC-257 melanoma it was 17.5% [100 µM]; in the experiment on M14 melanoma it was -69.6% [100 µM] (active); in the experiment with HCT-15 colon, -1.17% [100 µM] (active); in the experiment on HT29 colon, -63.2% [100 µM] (active). Further, the growth in the experiment on SNB-75 CNS was -3.6% [100 µM] (active); with SNB-19 CNS it was 23.2% [100 µM]; with U251 CNS, 3.9% [100 µM] (active); with PC-3 prostate, -28.2% [100 µM] (active); in the experiment with SK-MEL-5 melanoma it was -83.4% [100 µM] (active); in the experiment on UACC-62 melanoma, -20.1% [100 µM] (active). In addition, the figures for the growth in the experiment with LOX IMVI melanoma and in the experiment with SK-MEL-28 melanoma were -47.1% [100 µM] (active) and 37.9% [100 µM], respectively.

With `CC1C=CC(OC(=O)C(C)(O)CCC(O)(C(=O)OC2CC(O)C(C(C)C)CC2(C)O)C(C)C)(C(C)C)CC1` (stereo not given), the growth in the experiment on DU-145 prostate was -89% [4.63 µM] (active); in the experiment with K-562 leukemia it was -61.1% [4.63 µM] (active); in the experiment with MALME-3M melanoma, -71.5% [4.63 µM] (active); with MDA-MB-231 breast it was -59.7% [4.63 µM] (active); with RXF 393 renal, -87.3% [4.63 µM] (active); with SF-268 CNS, -43.9% [4.63 µM] (active). Moreover, the growth in the experiment on SF-295 CNS was -86.9% [4.63 µM] (active); with SF-539 CNS, -95.5% [4.63 µM] (active); in the experiment on UACC-257 melanoma, -88% [4.63 µM] (active); with M14 melanoma it was -74.8% [4.63 µM] (active); in the experiment with HCT-15 colon it was -68.5% [4.63 µM] (active); with HT29 colon it was -39.6% [4.63 µM] (active). The growth with SNB-75 CNS is -45.9% [4.63 µM] (active); in the experiment with SNB-19 CNS, -75% [4.63 µM] (active); in the experiment on U251 CNS, -94.2% [4.63 µM] (active); in the experiment with PC-3 prostate it was -84.9% [4.63 µM] (active); with SK-MEL-5 melanoma, -99.8% [4.63 µM] (active); in the experiment on UACC-62 melanoma it was -88.9% [4.63 µM] (active). Moreover, the growth with LOX IMVI melanoma is -88.4% [4.63 µM] (active); with SK-MEL-28 melanoma, -96.9% [4.63 µM] (active).

As to `CN(C)CCN1C(=O)c2cccc3c(/C=C/CN4C(=O)c5cccc6cccc(c56)C4=O)ccc(c23)C1=O`, the growth was 113% in the experiment on DU-145 prostate; -46.8% (active) in the experiment on K-562 leukemia; -62.4% (active) in the experiment with MALME-3M melanoma; -57.4% (active) in the experiment with MDA-MB-231 breast; 57% in the experiment with RXF 393 renal; 101% in the experiment with SF-268 CNS. Further, the growth with SF-295 CNS is 106%; with SF-539 CNS, 92.8%; in the experiment with UACC-257 melanoma it was 92%; with M14 melanoma, 77.9%; in the experiment on HCT-15 colon, -75.6% (active); in the experiment on HT29 colon it was 94%. Besides, the growth with SNB-75 CNS was 90.6%; in the experiment on SNB-19 CNS, 18.7%; in the experiment with U251 CNS, 90.8%; with PC-3 prostate, 71.7%; in the experiment with SK-MEL-5 melanoma it was 82.2%; with UACC-62 melanoma it was 98.7%. Moreover, the growth with LOX IMVI melanoma was 30.3%; with SK-MEL-28 melanoma it was -56.5% (active).
